# Source: PubChem BioAssay
# A549 tox: A549 cytotoxicity, counter-screen for Nrf2 inhibitors | Potency, µM (top dose mostly 46 µM), without a hit: at the top dose activity change, negative = cytotoxicity, hits mostly inhibitors | A549 ARE-Fluc cells, CellTiter-Fluor viability, 18-24 h | hit rate 0.16% among 390,000; note: % is set by controls: 0 for no effect and ±100 for the full control effect
#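 A549 ARE_Fluc cells in 5% FBS OPTI-MEM were exposed to compounds in concentration-response for 18-24 h at 37 deg C. Viability was read by CellTiter-Fluor fluorescence (Ex 405/Em 525) after 30 min, before the luciferase read.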
# Nrf2 inh: inhibitors of Nrf2 signaling. AID 504444. Potency, µM (doses to about 46 µM), inactives show top-dose activity change, negative = inhibition, most hits filed as inhibitors. hit rate 2.1% among 360,000. A549 ARE-Fluc reporter, luciferase luminescence, 18-24 h; note: % is set by controls: 0 for no effect and ±100 for the full control effect; nearly all actives have a fitted effect of over 60% in size
#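 Nrf2 function is reported as luminescence of an ARE-controlled luciferase in A549 cells. Compounds were tested at several concentrations, and a CellTiter-Fluor read on the same wells flagged cytotoxicity.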
# ATXN2 expr inh: reduces ATXN2 reporter expression in HEK-293 cells; HEK-293 ATXN2-luciferase reporter, luminescence, 24 h; Potency, µM (series often up to 57 µM), without a hit: at the top dose activity change, negative = inhibition, hits mostly inhibitors; hit rate 0.72% among 360,000; note: % is set by controls: 0 for no effect and ±100 for the full control effect; nearly all actives have a fitted effect of over 55% in size
#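 ATXN2-luciferase reporter cells (luciferase flanked by upstream and downstream ATXN2 gene portions) were treated 24 h at 37 °C with compounds at up to 57 uM. SteadyGlo luminescence gave expression; GF-AFC fluorescence gave viability.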
# Nrf2 ARE act: activators of Nrf2 (ARE) signaling. AREc32 ARE-luciferase reporter (MCF7-derived line), luminescence, 24 h. Potency, µM (top dose mostly 46.1 µM), inactives show at the highest dose activation, most hits filed as activators. hit rate 0.31% among 410,000; note: % of control where 0% means no effect; nearly all actives have a fitted effect of over 65% in size
#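 Luciferase luminescence (Steady-Glo, 30 min at room temperature) served as the read-out of ARE activation in AREc32 cells treated with compounds for 24 hr at 37 deg C.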
# ATXN viability: cell viability loss in ATXN counter-screen | S2 cells (HEK-293 line with an ATXN2-luciferase reporter) viability, CellTiter-Fluor protease fluorescence, 24 h | hit rate 0.49% among 400,000 | Potency, µM (titrated, usually from 56.7 µM), hits mostly cytotoxic; note: nearly all actives have a fitted effect of over 40% in size
# * = called active by the depositor; i = inactive; ? = inconclusive; / = no result shown; ! = repeats disagree; [ ] = another dose, or the depositor's remark. Rows were chosen to be rich in hits. Some 2.9% of all compounds tested hit in one or more screens of this group. Calls come from the whole dose curve; as a rule, active = well fitted curve in the direction sought with a large enough effect; inconclusive = small, poorly fitted or top-dose-only effect, or another doubt; inactive = no such curve, though single readings can be large; an effect the other way counts as inactive or inconclusive. Potency is the fitted concentration of half-maximal effect.
SMILES,A549 tox,Nrf2 inh,ATXN2 expr inh,Nrf2 ARE act,ATXN viability
COc1cc(CNCCN2CCOCC2)ccc1OCc1ccc(Cl)cc1,-0.1%,?,4.5%,5.7%,i
CCNC(=S)N1CCN(c2nc(-c3ccc(F)cc3)cs2)CC1,3.0%,18.4µM*,?,0.7%,i
COc1ccc(OCCN2CCN(C(=O)c3ccc(OC(F)F)c(OC)c3)CC2)cc1,0.6%,?,?,0.7%,i
COc1ccc(C(=O)Nc2ccc(S(=O)(=O)N3CCc4ccccc43)cc2)cc1,-9.6%,14.6µM*,-15.6%,3.2%,?
O=C(c1cccc(Cl)c1)c1nn(-c2ccccc2)c(=O)cc1C(F)(F)F,6.6%,?,25.1µM*,-1.4%,?
COC(=O)Cc1ccc(NC(=O)c2ccc(C(C)(C)C)cc2)cc1,?,2.06µM*,0.794µM*,-1.6%,i
COc1ccc2c(n1)Sc1nc3ccccc3nc1N2,0.5%,?,39.7%,4.47µM*,i
COc1cc(NC(=O)c2cccc(Br)c2)nc(OC)n1,0.5%,5.6%,-1.7%,14.1µM*,i
Cc1ccc(Cl)cc1NS(=O)(=O)c1cc2c(cc1F)NC(=O)CC2,14.0%,-13.4%,/,/,/
O=C(NCC1CCN(Cc2ccc(F)cc2)CC1)c1cc2ccc3cccnc3c2[nH]1,-16.6%,?,/,15.5%,/
Cc1nc(CS(=O)(=O)c2ccccc2)cc(N2CCN(c3ccccc3F)CC2)n1,-1.2%,20.6µM*,-30.6%[11.3 µM],-0.8%,i
CN(C)c1ccc(-c2nc3ncc(Cl)c(N4CCN(CC(=O)Nc5nccs5)CC4)c3[nH]2)cc1,/,/,13.5%,/,/
Nc1nc2c(ncn2[C@H]2C[C@H](O)[C@@H](CO)O2)c(=O)[nH]1,-4.3%,15.1%,-2.1%,-0.3%,i
CC(C)COc1ccc(C(=O)Nc2ccc(NC(=O)c3ccco3)c(Cl)c2)cc1,?,16.4µM*,?,0.5%,?
NC(c1csc(NC(=O)c2cccc(OC(F)(F)F)c2)n1)c1ccccc1Cl (stereo unspecified),/,/,31.6µM*,-0.2%,?
CCN1C(=O)S/C(=C/c2ccc(Sc3nc4ccccc4[nH]3)o2)C1=O,-7.9%,20.6µM*,?,8.1%,?
CCOC(=O)[C@H](CCc1ccccc1)N[C@@H](C)C(=O)N1CCCC1C(=O)O (stereo partly specified),/,/,-5.7%,/,/
CCCCCn1c(=O)[nH]c2cc(C(=O)Nc3ccc(OC)c(OC)c3)ccc2c1=O,4.7%,-10.0%[9.27 µM],-1.6%,-1.1%,i
COCCCNC(=O)c1nn(C)c2c1CS(=O)(=O)c1ccccc1-2,1.6%,-1.9%,12.5%,0.9%,i
CCC1CN(CC(=O)NC(C)CO)Cc2cc(OC)ccc2O1 (stereo unspecified),/,/,/,/,i
O=c1c2cc(F)ccc2sn1-c1ccccc1,0.5%,-5.4%,?,9.5%,12.6µM*
Cc1nc([N+](=O)[O-])c(Br)n1Cc1ccccc1,-7.5%,?,?,10µM*,?
COC(=O)c1ccc2nc(-c3ccc(OC)c(OC)c3)c(CC3CCCCC3)n2c1,/,/,-6.0%,6.0%,i
O=[N+]([O-])c1ccc(O)c(/C=N/Nc2nn[nH]n2)c1,-5.4%,-4.8%,-8.8%,2.2%,?
O=C(Nc1ccc(-c2nc3ccccc3o2)c(O)c1)c1cc(-n2cnnc2)ccc1Cl,/,10.3µM*,-39.2%,2.0%,i
SMILES,A549 tox,Nrf2 inh,ATXN2 expr inh,Nrf2 ARE act,ATXN viability
CCNc1cccc(S(=O)(=O)N2CCCN(S(=O)(=O)c3ccc4c(c3)OCCO4)CC2)c1,-1.7%,?,/,/,/
COCC1CCCN(Cc2ccc3c(c2)CN(C(=O)c2cccnc2OC)CCO3)C1 (stereo unspecified),/,/,/,/,i
N/C(=N\OC(=O)c1ccco1)c1ccccc1,-15.0%,?,75.6%,17.8µM*,i
Cc1[nH]nc2c1C(c1ccc(-c3ccc(Cl)cc3)o1)C(C#N)=C(N)O2 (stereo unspecified),-9.7%,20.5%,3.6%,15.8µM*,?
COc1ccc(C(=O)Nc2ccc3nc4c(c(Nc5ccccc5OC)c3c2)CCCC4)c(OC)c1,?,-13.3%[9.27 µM],-4.1%,-1.0%,?
Cc1ccc(/C=C2\SC(=S)N(CCC(=O)NCCCN3CCOCC3)C2=O)cc1,14.6µM*,?,80.3%,?,?
O=C(CC1SC(N2CCCCC2)=NC1=O)Nc1cccc(C(F)(F)F)c1 (stereo unspecified),-11.2%,20.6µM*,-6.7%,2.4%,i
O=C(NNc1nc(-c2ccc(F)cc2)cs1)c1ccccc1,?,14.6µM*,?,-0.7%,?
Cc1ccc(NC(=O)c2ccc(Cl)c(S(=O)(=O)N3CCCCCC3)c2)nc1,?,23.1µM*,-26.5%,0.2%,i
O=C(O)c1ccc(Nc2ncc3c(n2)-c2ccc(Cl)cc2C(c2c(F)cccc2F)=NC3)cc1,/,/,-3.0%,/,/
O=S(=O)(c1ccc(F)cc1)c1snnc1-c1ccccc1,1.3%,-4.6%,14.1µM*,?,?
O=C(c1ccccc1)c1cccc(NC(=O)c2ccco2)c1,-6.6%,6.6%,72.7%,6.3%,i
O=c1c2sc3ccccc3c2n(Cc2cccc(F)c2)c(=O)n1CCc1ccccc1,8.5%,?,82.9%,0.0%,i
O=Cc1ccc(-c2ccccc2C(=O)O)o1,-1.3%,-20.6%,-14.4%,-0.4%,i
Cc1cccc(N2CCN(C(=O)CCC(=O)N3CC(C)Oc4ccccc43)CC2)c1C (stereo unspecified),-0.3%,18.4µM*,?,2.1%,?
Cc1ccc(CCNC(=O)c2c[nH]c3ccc(S(=O)(=O)Nc4cccc(C(F)(F)F)c4)cc3c2=O)cc1,-0.1%,/,/,-1.0%,/
Nc1c(NC/C=C\COc2cc(CN3CCCCC3)ccn2)c(=O)c1=O,/,/,2.7%[25.6 µM],/,?
COc1ccc(CCn2cnc3c([nH]c4ccccc43)c2=O)cc1,4.4%,16.7%,/,-0.4%,i
CC(=O)Nc1ccc(NC(=O)C2CCC(N3C(=O)C4C5C=CC(C6CC56)C4C3=O)CC2)cc1 (stereo unspecified),-16.9%,25.9µM*,/,0.2%,i
COC(=O)C(NNc1ccc(F)cc1)(NC(=O)c1ccccc1)C(F)(F)F (stereo unspecified),-2.7%,23.1µM*,-8.8%,0.7%,i
O=C(Nc1ccc2c(c1)CCCN2C(=O)c1cccs1)c1c(F)cccc1Cl,-15.7%,25.9µM*,/,4.4%,?
CC1Cc2cc(S(=O)(=O)CCC(=O)Nc3ccc(Cl)cc3F)ccc2N1C(=O)C1CC1 (stereo unspecified),1.0%,13µM*,/,1.1%,/
COc1ccc(-c2cc(-c3ccc(C)cc3)nc3c2COc2ccccc2-3)cc1,-1.2%,-3.7%,0.0%,0.0%,i
CCC(C)Nc1nc(-c2cccc(OC)c2O)nc2ccccc12 (stereo unspecified),?,20.6µM*,?,-2.1%,?
